Drawing on paper PMC7862700, “An all-to-all approach to the identification of sequence-specific readers for epigenetic DNA modifications on cytosine”, this text covers binding signal for one sequence.

Common to all, as to test: DAPPL (digital affinity profiling via proximity ligation, sequencing); 10 mM Tris-HCl pH 7.5, 50 mM NaCl, 1 mM DTT, 4% glycerol, room temperature, 30 min; GST-TFs on glutathione beads, 16-mer random dsDNA library, 0.1% formaldehyde crosslink after washing; high values mean tight binding
The target in test [1] is T1, FEV (Homo sapiens, UniProt Q99581 1-238).
T1 sequence: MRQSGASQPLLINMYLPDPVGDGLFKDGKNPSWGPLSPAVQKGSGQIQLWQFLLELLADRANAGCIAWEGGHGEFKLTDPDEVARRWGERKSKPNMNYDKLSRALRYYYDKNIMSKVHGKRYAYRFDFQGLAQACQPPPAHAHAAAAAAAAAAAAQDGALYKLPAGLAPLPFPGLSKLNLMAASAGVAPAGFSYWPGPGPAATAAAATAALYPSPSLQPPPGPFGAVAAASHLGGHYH
The conditions noted are these: protein: recombinant; tags: N-terminal GST; dsDNA, one strand shown. The method, boiled down:
(§1)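 After expression in yeast as GST fusions, human transcription factors were bound to glutathione beads, DNA-barcoded and mixed with a tag-only sample. The pools were incubated with 200 nmole of a 16-mer random double-stranded DNA library in Tris/NaCl/DTT/glycerol buffer (30 min, room temperature), washed and crosslinked with 0.1% formaldehyde. Proximity ligation with BsaI/T4 ligase ran for 1 h at 37 °C, before PCR amplification and sequencing on an Illumina NextSeq500. Binding signal is a hexamer's read frequency for a factor divided by its frequency for the tag-only sample.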

Test [2] concerns the target ETV5 (Homo sapiens, UniProt P41161 1-510). The conditions noted are these: protein: recombinant; tags: N-terminal GST; dsDNA, one strand shown. Summed up: as §1
Test [3] deals with HSF1 (Homo sapiens, UniProt Q00613 1-529). Conditions: protein: recombinant; tags: N-terminal GST; chain copies: 3; dsDNA, one strand shown. The method, boiled down: as §1
For test [4], the target named is T2, SPIC (Homo sapiens, UniProt Q8N5J4 1-248).
T2 sequence: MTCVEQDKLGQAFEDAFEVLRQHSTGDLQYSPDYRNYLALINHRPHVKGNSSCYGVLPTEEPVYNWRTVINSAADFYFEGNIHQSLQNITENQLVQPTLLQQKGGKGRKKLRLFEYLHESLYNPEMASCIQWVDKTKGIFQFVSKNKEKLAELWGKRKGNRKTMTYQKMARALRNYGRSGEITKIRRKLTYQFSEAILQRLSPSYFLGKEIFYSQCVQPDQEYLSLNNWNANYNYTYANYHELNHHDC
The conditions noted are these: protein: recombinant; tags: N-terminal GST; dsDNA, one strand shown. Summed up: as §1

For test [5], the target named is ELF4 (Homo sapiens, UniProt Q99607 1-663). The conditions noted are these: protein: recombinant; tags: N-terminal GST; dsDNA, one strand shown. Summed up:
as §1

Test [6] concerns the target T3, ELK4 (Homo sapiens, UniProt P28324-2 1-405).
T3 sequence: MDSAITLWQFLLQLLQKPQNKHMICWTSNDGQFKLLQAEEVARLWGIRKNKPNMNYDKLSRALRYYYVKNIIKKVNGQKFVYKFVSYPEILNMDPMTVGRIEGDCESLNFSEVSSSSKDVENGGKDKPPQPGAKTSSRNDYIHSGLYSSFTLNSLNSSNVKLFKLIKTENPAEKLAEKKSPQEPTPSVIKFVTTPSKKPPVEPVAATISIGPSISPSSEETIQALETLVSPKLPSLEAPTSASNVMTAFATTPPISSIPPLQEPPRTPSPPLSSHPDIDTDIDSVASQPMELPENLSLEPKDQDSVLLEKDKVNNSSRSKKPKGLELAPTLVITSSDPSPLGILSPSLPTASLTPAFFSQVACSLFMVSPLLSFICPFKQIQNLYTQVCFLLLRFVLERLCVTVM
The conditions noted are these: protein: recombinant; tags: N-terminal GST; dsDNA, one strand shown. The method, boiled down: as §1

Test [7] addresses T4, ETV2 (Homo sapiens, UniProt O00321 1-342).
T4 sequence: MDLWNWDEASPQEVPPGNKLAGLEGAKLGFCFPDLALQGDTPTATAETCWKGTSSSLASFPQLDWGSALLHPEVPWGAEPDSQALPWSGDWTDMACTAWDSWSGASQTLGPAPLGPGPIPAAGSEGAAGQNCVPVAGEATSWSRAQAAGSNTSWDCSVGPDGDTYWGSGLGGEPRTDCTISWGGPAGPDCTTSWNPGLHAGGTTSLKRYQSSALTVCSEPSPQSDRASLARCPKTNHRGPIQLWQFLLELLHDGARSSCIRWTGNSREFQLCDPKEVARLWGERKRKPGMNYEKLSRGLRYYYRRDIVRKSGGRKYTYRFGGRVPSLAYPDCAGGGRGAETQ
The conditions noted are these: protein: recombinant; tags: N-terminal GST; dsDNA, one strand shown. Summed up: as §1

The target in test [8] is T5, ELF3 (Homo sapiens, UniProt P78545 1-371).
T5 sequence: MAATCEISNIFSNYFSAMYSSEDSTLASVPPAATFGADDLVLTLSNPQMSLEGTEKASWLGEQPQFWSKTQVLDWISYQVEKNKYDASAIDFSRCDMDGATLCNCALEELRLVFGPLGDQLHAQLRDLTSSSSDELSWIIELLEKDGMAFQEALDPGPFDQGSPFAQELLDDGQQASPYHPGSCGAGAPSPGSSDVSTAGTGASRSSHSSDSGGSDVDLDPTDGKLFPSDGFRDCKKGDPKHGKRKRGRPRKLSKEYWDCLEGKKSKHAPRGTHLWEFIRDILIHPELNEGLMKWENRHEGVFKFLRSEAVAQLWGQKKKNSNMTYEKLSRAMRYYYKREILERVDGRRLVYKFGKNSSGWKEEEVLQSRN
Conditions: protein: recombinant; tags: N-terminal GST; dsDNA, one strand shown. Summed up: as §1

The target of test [9] is CRX (Homo sapiens, UniProt O43186 1-299). Conditions: protein: recombinant; tags: N-terminal GST; dsDNA, one strand shown. Summed up:
as §1

The target of test [10] is ETV1 (Homo sapiens, UniProt P50549 1-477). The conditions noted are these: protein: recombinant; tags: N-terminal GST; dsDNA, one strand shown. The method, boiled down:
as §1

Test [11] concerns the target T6, ERF (Homo sapiens, UniProt P50548 1-548).
T6 sequence: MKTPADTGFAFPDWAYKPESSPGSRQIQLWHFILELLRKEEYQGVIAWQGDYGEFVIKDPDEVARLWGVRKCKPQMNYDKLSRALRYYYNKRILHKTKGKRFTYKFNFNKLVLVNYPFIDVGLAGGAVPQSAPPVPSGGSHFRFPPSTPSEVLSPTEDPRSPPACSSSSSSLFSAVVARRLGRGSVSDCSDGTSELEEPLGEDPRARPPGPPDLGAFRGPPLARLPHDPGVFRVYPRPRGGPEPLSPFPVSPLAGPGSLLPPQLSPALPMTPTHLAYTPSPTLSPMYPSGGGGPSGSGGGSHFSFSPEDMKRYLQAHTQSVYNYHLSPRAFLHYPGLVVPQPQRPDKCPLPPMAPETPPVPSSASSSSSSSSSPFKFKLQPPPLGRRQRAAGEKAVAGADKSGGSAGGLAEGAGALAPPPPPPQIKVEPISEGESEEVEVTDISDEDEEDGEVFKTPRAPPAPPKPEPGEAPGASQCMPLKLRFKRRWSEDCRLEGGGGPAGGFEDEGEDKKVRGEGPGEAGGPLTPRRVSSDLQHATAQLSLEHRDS
The conditions noted are these: protein: recombinant; tags: N-terminal GST; dsDNA, one strand shown. The method, boiled down: as §1

In test [12] the target is T7, ETV3L (Homo sapiens, UniProt Q6ZN32 1-361).
T7 sequence: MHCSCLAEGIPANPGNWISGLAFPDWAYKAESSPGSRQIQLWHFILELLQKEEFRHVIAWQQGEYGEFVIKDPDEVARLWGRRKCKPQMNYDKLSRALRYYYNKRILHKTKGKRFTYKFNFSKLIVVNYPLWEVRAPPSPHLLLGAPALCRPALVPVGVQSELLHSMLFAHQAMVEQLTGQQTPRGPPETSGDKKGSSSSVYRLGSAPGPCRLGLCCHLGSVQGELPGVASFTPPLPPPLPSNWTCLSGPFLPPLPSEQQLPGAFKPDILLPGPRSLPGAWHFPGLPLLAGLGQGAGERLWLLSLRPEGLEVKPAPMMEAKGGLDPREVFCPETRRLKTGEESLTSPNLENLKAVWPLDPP
The conditions noted are these: protein: recombinant; tags: N-terminal GST; dsDNA, one strand shown. The method, boiled down: as §1

Test [13] deals with T8, ETS2 (Homo sapiens, UniProt P15036 1-469).
T8 sequence: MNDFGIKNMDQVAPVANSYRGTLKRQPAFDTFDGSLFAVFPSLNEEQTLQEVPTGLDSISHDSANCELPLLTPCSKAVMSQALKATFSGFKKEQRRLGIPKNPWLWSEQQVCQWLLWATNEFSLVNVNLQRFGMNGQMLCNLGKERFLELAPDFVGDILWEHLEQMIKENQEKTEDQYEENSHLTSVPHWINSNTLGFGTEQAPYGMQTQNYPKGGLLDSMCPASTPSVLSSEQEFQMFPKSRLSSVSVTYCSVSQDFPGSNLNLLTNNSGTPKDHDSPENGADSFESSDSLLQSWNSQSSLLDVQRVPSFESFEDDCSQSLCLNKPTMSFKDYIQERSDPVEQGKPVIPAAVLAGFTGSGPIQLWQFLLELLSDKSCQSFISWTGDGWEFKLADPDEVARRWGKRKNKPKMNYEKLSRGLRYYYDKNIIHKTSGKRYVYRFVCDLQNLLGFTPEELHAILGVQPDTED
The conditions noted are these: protein: recombinant; tags: N-terminal GST; dsDNA, one strand shown. The method, boiled down: as §1

Test [14] concerns the target T9, SPDEF (Homo sapiens, UniProt O95238 1-335).
T9 sequence: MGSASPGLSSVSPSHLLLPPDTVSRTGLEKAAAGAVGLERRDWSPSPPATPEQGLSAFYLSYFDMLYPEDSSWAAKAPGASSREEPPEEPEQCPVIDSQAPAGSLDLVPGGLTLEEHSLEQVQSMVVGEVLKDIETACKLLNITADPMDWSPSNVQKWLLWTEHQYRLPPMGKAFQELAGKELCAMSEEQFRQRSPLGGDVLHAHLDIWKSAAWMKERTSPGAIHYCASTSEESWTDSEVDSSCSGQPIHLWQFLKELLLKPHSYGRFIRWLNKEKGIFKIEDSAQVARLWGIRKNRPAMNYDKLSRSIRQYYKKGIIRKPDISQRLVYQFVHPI
Conditions: protein: recombinant; tags: N-terminal GST; dsDNA, one strand shown. The method, boiled down:
as §1

Test [15] deals with T10, ETV7 (Homo sapiens, UniProt Q9Y603 1-341).
T10 sequence: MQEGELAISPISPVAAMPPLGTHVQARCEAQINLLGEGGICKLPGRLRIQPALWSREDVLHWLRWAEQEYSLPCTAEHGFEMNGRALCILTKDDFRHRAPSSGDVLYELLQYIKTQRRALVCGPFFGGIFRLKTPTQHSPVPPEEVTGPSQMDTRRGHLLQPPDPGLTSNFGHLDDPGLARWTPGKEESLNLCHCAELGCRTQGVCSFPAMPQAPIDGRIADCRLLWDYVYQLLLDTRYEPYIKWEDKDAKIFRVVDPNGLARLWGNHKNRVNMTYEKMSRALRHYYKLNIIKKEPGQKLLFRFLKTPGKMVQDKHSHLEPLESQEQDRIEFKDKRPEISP
Conditions: protein: recombinant; tags: N-terminal GST; dsDNA, one strand shown. The method, boiled down: as §1

For test [16], the target named is T11, ELF5 (Homo sapiens, UniProt Q9UKW6-2 1-255).
T11 sequence: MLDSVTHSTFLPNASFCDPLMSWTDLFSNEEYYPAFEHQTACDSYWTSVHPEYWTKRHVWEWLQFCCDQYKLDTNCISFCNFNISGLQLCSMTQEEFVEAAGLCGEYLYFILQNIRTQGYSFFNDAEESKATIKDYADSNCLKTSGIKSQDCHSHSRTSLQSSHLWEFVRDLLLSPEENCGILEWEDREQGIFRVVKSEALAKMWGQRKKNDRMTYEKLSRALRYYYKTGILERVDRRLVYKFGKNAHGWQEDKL
Conditions: protein: recombinant; tags: N-terminal GST; dsDNA, one strand shown. The method, boiled down:
as §1

Test [17] deals with T12, ETV3 (Homo sapiens, UniProt P41162-2 1-143).
T12 sequence: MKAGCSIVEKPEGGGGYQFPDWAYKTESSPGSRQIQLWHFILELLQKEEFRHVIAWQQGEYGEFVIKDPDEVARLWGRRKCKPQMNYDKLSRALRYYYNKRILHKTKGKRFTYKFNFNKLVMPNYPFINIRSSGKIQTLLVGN
Conditions: protein: recombinant; tags: N-terminal GST; dsDNA, one strand shown. The method, boiled down: as §1

Test [18] has as its target ETV6 (Homo sapiens, UniProt P41212 1-452). Conditions: protein: recombinant; tags: N-terminal GST; dsDNA, one strand shown. The method, boiled down:
as §1

ELF4, sequence (Q99607 whole entry): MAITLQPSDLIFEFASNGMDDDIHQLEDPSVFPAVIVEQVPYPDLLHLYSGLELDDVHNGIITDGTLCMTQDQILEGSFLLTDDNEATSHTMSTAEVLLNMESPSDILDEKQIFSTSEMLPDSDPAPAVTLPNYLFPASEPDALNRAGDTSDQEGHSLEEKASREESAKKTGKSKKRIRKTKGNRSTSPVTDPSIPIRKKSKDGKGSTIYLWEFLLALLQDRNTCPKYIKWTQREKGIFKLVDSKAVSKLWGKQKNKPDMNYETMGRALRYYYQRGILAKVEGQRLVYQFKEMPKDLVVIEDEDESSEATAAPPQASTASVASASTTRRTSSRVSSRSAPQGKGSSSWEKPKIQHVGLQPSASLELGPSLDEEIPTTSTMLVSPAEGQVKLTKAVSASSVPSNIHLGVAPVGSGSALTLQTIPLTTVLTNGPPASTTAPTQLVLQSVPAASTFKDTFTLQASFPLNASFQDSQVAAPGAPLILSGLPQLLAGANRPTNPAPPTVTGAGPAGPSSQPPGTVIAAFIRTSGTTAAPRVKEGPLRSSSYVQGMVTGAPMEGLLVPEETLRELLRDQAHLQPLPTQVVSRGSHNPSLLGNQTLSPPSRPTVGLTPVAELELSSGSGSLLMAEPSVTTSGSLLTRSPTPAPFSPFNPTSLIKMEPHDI
ETV5, sequence (P41161 whole entry): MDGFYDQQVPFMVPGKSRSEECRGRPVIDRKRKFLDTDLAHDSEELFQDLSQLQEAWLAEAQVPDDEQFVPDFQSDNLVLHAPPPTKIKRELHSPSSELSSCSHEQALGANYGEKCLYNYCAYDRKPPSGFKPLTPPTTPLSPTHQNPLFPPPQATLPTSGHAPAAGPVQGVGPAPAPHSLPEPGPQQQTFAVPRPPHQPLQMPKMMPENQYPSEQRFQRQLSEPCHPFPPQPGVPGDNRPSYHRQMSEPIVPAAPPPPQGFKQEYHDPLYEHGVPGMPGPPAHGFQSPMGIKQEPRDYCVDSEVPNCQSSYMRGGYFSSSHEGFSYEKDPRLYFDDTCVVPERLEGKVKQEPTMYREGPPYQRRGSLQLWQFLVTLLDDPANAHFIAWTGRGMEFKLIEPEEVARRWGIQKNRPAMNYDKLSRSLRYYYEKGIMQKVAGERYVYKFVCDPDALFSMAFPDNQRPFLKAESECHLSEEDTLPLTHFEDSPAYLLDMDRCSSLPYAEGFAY
CRX, sequence (O43186 whole entry): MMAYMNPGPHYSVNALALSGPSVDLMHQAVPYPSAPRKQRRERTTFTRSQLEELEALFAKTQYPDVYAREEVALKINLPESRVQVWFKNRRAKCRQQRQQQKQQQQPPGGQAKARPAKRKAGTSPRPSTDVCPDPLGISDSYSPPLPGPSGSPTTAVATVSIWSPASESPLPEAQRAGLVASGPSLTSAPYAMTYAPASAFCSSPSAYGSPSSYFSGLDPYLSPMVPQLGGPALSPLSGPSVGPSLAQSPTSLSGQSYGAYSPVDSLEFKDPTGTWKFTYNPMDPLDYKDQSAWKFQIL
ETV1, sequence (P50549 whole entry): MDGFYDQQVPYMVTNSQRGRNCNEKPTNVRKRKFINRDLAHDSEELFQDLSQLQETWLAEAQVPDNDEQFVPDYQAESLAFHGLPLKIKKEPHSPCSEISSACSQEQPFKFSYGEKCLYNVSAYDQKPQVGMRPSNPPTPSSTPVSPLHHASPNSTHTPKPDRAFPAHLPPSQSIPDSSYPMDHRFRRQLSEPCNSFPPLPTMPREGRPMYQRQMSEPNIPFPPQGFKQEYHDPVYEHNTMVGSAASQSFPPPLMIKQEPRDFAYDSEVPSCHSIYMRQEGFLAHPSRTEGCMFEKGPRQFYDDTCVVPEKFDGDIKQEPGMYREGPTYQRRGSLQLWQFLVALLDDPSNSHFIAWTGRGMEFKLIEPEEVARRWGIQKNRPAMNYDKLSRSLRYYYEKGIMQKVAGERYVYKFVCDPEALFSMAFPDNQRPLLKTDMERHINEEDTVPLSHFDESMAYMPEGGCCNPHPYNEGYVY
ETV6, sequence (P41212 whole entry): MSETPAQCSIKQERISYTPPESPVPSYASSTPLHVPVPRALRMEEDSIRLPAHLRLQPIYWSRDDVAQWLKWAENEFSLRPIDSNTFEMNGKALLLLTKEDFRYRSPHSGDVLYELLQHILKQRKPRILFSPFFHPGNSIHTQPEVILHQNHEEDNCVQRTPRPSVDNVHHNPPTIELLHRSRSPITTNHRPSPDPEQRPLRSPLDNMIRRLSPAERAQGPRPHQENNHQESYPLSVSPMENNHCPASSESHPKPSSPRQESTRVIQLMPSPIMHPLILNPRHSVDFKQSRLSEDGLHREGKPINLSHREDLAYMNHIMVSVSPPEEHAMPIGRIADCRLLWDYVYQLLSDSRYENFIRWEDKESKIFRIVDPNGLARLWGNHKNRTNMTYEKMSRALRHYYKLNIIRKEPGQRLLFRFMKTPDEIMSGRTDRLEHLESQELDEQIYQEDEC
HSF1, sequence (Q00613 whole entry): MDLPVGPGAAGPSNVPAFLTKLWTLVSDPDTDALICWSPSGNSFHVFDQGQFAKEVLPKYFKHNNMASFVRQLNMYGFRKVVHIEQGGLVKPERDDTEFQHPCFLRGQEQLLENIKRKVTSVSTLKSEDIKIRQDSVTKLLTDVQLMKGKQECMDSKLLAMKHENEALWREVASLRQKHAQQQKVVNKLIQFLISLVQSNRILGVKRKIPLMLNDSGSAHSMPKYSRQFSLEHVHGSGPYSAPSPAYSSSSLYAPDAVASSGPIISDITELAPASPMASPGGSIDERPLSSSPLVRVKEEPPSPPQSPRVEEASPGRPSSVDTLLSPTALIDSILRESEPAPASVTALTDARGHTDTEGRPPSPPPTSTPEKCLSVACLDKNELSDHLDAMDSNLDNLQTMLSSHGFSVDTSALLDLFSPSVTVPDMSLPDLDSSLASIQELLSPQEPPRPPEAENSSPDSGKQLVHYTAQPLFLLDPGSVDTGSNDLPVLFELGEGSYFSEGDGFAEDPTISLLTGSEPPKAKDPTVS

Take TACATA: the binding signal in test [1] is 1.21 fold enrichment (6-mer frequency, TF over GST control); in test [2], 1.24 fold enrichment (6-mer frequency, TF over GST control); in test [3], 1.15 fold enrichment (6-mer frequency, TF over GST control); in [4], 1.36 fold enrichment (6-mer frequency, TF over GST control); in test [5] it was 1.22 fold enrichment (6-mer frequency, TF over GST control); in [6] it was 1.22 fold enrichment (6-mer frequency, TF over GST control). Besides, the binding signal was 1.24 fold enrichment (6-mer frequency, TF over GST control) in test [7]; 1.18 fold enrichment (6-mer frequency, TF over GST control) in test [8]; 1.27 fold enrichment (6-mer frequency, TF over GST control) in [9]; 1.25 fold enrichment (6-mer frequency, TF over GST control) in test [10]; 1.33 fold enrichment (6-mer frequency, TF over GST control) in test [11]; 1.1 fold enrichment (6-mer frequency, TF over GST control) in test [12]. Moreover, the binding signal in [13] is 1.27 fold enrichment (6-mer frequency, TF over GST control); in [14], 1.2 fold enrichment (6-mer frequency, TF over GST control); in test [15] it was 1.31 fold enrichment (6-mer frequency, TF over GST control); in test [16], 1.16 fold enrichment (6-mer frequency, TF over GST control); in test [17] it was 1.21 fold enrichment (6-mer frequency, TF over GST control); in test [18] it was 1.21 fold enrichment (6-mer frequency, TF over GST control).
